Laboratory results published in PubChem BioAssay AID1159580 (chemical genetic matrix, 2015).
The campaign covered roughly 5,500 compounds. About 2,000 (36%) were called active. Not shown: some 18% with an inconclusive outcome. Rule as the data show it: active = normalized growth mostly below about 0.91 (no sharp cut-off); inconclusive = no clear call, values can overlap the other calls; inactive = mostly above about 0.92. The list shows a part of the results.

Assay: chemical genetic growth profiling, strain panel (AID 1159580);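 also: tested at 20 µM; growth read once vehicle control cultures reached saturation at 30 °C; 1 = growth at the plate median or of vehicle wells; lower values mean less growth of the strain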
Details: growth OD

Measured: normalized growth

CC(C)CCCC(C)C1CC[C@@]2(C)C3=C(CC[C@]12C)[C@@]1(C)CC[C@H](O)C(C)(C)C1CC3 (stereo partly specified)
inactive: S. cerevisiae deletion strains, locus YAL013W, strain DEP1, stronger effect = lower value 1.01 | S. cerevisiae deletion strains, locus YBR021W, strain FUR4, stronger effect = lower value 0.959 | S. cerevisiae deletion strains, locus YBR229C, strain ROT2, stronger effect = lower value 1 | S. cerevisiae deletion strains, locus YCL029C, strain bik1, stronger effect = lower value 0.976 | S. cerevisiae deletion strains, locus YDL035C, strain GPR1, stronger effect = lower value 1 | S. cerevisiae deletion strains, locus YDL074C, strain BRE1, stronger effect = lower value 1.06 | S. cerevisiae deletion strains, locus YDL101C, strain DUN1, stronger effect = lower value 1.01 | S. cerevisiae deletion strains, locus YDL134C, strain PPH21, stronger effect = lower value 0.997 | S. cerevisiae deletion strains, locus YDL185W, strain tfp1, stronger effect = lower value 0.985 | S. cerevisiae deletion strains, locus YDL192W, strain arf1, stronger effect = lower value 0.983 | S. cerevisiae deletion strains, locus YDR101C, strain arx1, stronger effect = lower value 0.996 | S. cerevisiae deletion strains, locus YDR150W, strain NUM1, stronger effect = lower value 1 | S. cerevisiae deletion strains, locus YDR162C, strain NBP2, stronger effect = lower value 1.02 | S. cerevisiae deletion strains, locus YDR318W, strain mcm21, stronger effect = lower value 0.974 | S. cerevisiae deletion strains, locus YDR388W, stronger effect = lower value 0.981 | S. cerevisiae deletion strains, locus YDR502C, strain sam2, stronger effect = lower value 0.99 | S. cerevisiae deletion strains, locus YEL061C, strain CIN8, stronger effect = lower value 1.01 | S. cerevisiae deletion strains, locus YER110C, stronger effect = lower value 0.975 | S. cerevisiae deletion strains, locus YER155C, strain BEM2, stronger effect = lower value 1 | S. cerevisiae deletion strains, locus YER167W, strain BCK2, stronger effect = lower value 0.99 | S. cerevisiae deletion strains, locus YGL078C, strain dbp3, stronger effect = lower value 0.993 | S. cerevisiae deletion strains, locus YGL086W, strain mad1, stronger effect = lower value 0.986 | S. cerevisiae deletion strains, locus YGL248W, strain PDE1, stronger effect = lower value 0.995 | S. cerevisiae deletion strains, locus YGR078C, strain PAC10, stronger effect = lower value 1.04 | S. cerevisiae deletion strains, locus YGR135W, strain pre9, stronger effect = lower value 0.995 | S. cerevisiae deletion strains, locus YGR229C, strain SMI1, stronger effect = lower value 1.03 | S. cerevisiae deletion strains, locus YGR252W, strain gcn5, stronger effect = lower value 0.95 | S. cerevisiae deletion strains, locus YHR030C, strain SLT2, stronger effect = lower value 0.998 | S. cerevisiae deletion strains, locus YHR079C, strain IRE1 (second series), stronger effect = lower value 0.982 | S. cerevisiae deletion strains, locus YHR094C, strain hxt1, stronger effect = lower value 0.985 | S. cerevisiae deletion strains, locus YHR129C, strain ARP1, stronger effect = lower value 1 | S. cerevisiae deletion strains, locus YHR200W, strain rpn10, stronger effect = lower value 0.981 | S. cerevisiae deletion strains, locus YIL066C, strain RNR3, stronger effect = lower value 1.01 | S. cerevisiae deletion strains, locus YIL073C, strain SPO22, stronger effect = lower value 0.918 | S. cerevisiae deletion strains, locus YIL125W, strain kgd1, stronger effect = lower value 0.992 | S. cerevisiae deletion strains, locus YIR030C, strain dcg1, stronger effect = lower value 0.987 | S. cerevisiae deletion strains, locus YJL095W, strain BCK1, stronger effect = lower value 1.06 | S. cerevisiae deletion strains, locus YJL134W, strain LCB3, stronger effect = lower value 0.994 | S. cerevisiae deletion strains, locus YJL168C, strain set2, stronger effect = lower value 0.985 | S. cerevisiae deletion strains, locus YJL187C, strain SWE1 (second series), stronger effect = lower value 1 | S. cerevisiae deletion strains, locus YJR043C, strain POL32, stronger effect = lower value 0.987 | S. cerevisiae deletion strains, locus YJR075W, strain HOC1, stronger effect = lower value 1.03 | S. cerevisiae deletion strains, locus YKL009W, strain mrt4, stronger effect = lower value 0.939 | S. cerevisiae deletion strains, locus YKL068W, stronger effect = lower value 1 | S. cerevisiae deletion strains, locus YKL085W, strain MDH1 (second series), stronger effect = lower value 0.988 | S. cerevisiae deletion strains, locus YKL085W, strain MDH1, stronger effect = lower value 0.988 | S. cerevisiae deletion strains, locus YKL190W, strain CNB1, stronger effect = lower value 1 | S. cerevisiae deletion strains, locus YKR001C, strain vps1, stronger effect = lower value 0.984 | S. cerevisiae deletion strains, locus YLR039C, strain RIC1, stronger effect = lower value 0.985 | S. cerevisiae deletion strains, locus YLR058C, strain SHM2, stronger effect = lower value 1 | S. cerevisiae deletion strains, locus YLR102C, strain apc9, stronger effect = lower value 0.993 | S. cerevisiae deletion strains, locus YLR262C, strain YPT6, stronger effect = lower value 0.976 | S. cerevisiae deletion strains, locus YLR268W, strain sec22, stronger effect = lower value 0.996 | S. cerevisiae deletion strains, locus YLR330W, strain CHS5, stronger effect = lower value 1 | S. cerevisiae deletion strains, locus YLR342W, strain FKS1 (second series), stronger effect = lower value 0.96 | S. cerevisiae deletion strains, locus YLR371W, strain rom2, stronger effect = lower value 0.98 | S. cerevisiae deletion strains, locus YLR418C, strain cdc73, stronger effect = lower value 1.04 | S. cerevisiae deletion strains, locus YML016C, strain PPZ1, stronger effect = lower value 0.997 | S. cerevisiae deletion strains, locus YML032C, strain rad52, stronger effect = lower value 0.966 | S. cerevisiae deletion strains, locus YML124C, strain tub3, stronger effect = lower value 0.982 | S. cerevisiae deletion strains, locus YMR078C, strain ctf18, stronger effect = lower value 0.972 | S. cerevisiae deletion strains, locus YMR223W, strain ubp8, stronger effect = lower value 0.965 | S. cerevisiae deletion strains, locus YMR263W, strain SAP30, stronger effect = lower value 1.03 | S. cerevisiae deletion strains, locus YMR307W, strain GAS1, stronger effect = lower value 0.957 | S. cerevisiae deletion strains, locus YNL067W, strain RPL9B, stronger effect = lower value 1.04 | S. cerevisiae deletion strains, locus YNL128W, strain TEP1, stronger effect = lower value 1.04 | S. cerevisiae deletion strains, locus YNL153C, strain GIM3, stronger effect = lower value 1.02 | S. cerevisiae deletion strains, locus YNL233W, strain BNI4, stronger effect = lower value 1.01 | S. cerevisiae deletion strains, locus YNL250W, strain rad50, stronger effect = lower value 1.02 | S. cerevisiae deletion strains, locus YNL271C, strain bni1, stronger effect = lower value 0.988 | S. cerevisiae deletion strains, locus YNL298W, strain CLA4, stronger effect = lower value 0.967 | S. cerevisiae deletion strains, locus YNL307C, strain MCK1, stronger effect = lower value 0.959 | S. cerevisiae deletion strains, locus YNL322C, strain KRE1, stronger effect = lower value 1.01 | S. cerevisiae deletion strains, locus YNR052C, strain pop2, stronger effect = lower value 0.98 | S. cerevisiae deletion strains, locus YOL006C, strain TOP1, stronger effect = lower value 1.03 | S. cerevisiae deletion strains, locus YOL012C, strain htz1 0.94 | S. cerevisiae deletion strains, locus YOL147C, strain pex11, stronger effect = lower value 0.989 | S. cerevisiae deletion strains, locus YOR061W, strain CKA2, stronger effect = lower value 1.01 | S. cerevisiae deletion strains, locus YOR069W, strain VPS5, stronger effect = lower value 0.995 | S. cerevisiae deletion strains, locus YOR136W, strain idh2, stronger effect = lower value 0.979 | S. cerevisiae deletion strains, locus YOR144C, strain elg1, stronger effect = lower value 0.994 | S. cerevisiae deletion strains, locus YOR184W, strain ser1, stronger effect = lower value 0.932 | S. cerevisiae deletion strains, locus YOR316C, strain cot1, stronger effect = lower value 0.985 | S. cerevisiae deletion strains, locus YPL055C, strain LGE1, stronger effect = lower value 1.05 | S. cerevisiae deletion strains, locus YPL241C, strain CIN2, stronger effect = lower value 1 | S. cerevisiae deletion strains, locus YPR119W, strain clb2, stronger effect = lower value 0.999 | S. cerevisiae deletion strains, locus YPR141C, strain kar3, stronger effect = lower value 0.993 | S. cerevisiae deletion strains, locus YPR163C, strain tif3, stronger effect = lower value 0.981 | S. cerevisiae deletion strains, locus YPR167C, strain met16, stronger effect = lower value 0.994 | S. cerevisiae deletion strains, strain wtn01, stronger effect = lower value 0.985 | S. cerevisiae strains, strain wild type, stronger effect = lower value 0.957
